KCNQ2 pot: enhances the rat KCNQ2 potassium channel; CHO-K1 KCNQ2, FluxOR thallium flux fluorescence; active compounds read high; B-score at 10 µM; actives 0.54% (n = 310,000); AID 2239;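 active = fluorescence ratio B-score at least 3 SD of library B-scores, with initial fluorescence B-score within 3 of them, cut at about 5.3 in these data; same plate scores as AID 2156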;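 also: B-score of peak minus minimum over baseline fluorescence ratio after K+ and Tl+ stimulus; positive B-score means potentiation of KCNQ2 with more thallium influx and brighter signal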
Target sequence (O88943 whole entry, looked up): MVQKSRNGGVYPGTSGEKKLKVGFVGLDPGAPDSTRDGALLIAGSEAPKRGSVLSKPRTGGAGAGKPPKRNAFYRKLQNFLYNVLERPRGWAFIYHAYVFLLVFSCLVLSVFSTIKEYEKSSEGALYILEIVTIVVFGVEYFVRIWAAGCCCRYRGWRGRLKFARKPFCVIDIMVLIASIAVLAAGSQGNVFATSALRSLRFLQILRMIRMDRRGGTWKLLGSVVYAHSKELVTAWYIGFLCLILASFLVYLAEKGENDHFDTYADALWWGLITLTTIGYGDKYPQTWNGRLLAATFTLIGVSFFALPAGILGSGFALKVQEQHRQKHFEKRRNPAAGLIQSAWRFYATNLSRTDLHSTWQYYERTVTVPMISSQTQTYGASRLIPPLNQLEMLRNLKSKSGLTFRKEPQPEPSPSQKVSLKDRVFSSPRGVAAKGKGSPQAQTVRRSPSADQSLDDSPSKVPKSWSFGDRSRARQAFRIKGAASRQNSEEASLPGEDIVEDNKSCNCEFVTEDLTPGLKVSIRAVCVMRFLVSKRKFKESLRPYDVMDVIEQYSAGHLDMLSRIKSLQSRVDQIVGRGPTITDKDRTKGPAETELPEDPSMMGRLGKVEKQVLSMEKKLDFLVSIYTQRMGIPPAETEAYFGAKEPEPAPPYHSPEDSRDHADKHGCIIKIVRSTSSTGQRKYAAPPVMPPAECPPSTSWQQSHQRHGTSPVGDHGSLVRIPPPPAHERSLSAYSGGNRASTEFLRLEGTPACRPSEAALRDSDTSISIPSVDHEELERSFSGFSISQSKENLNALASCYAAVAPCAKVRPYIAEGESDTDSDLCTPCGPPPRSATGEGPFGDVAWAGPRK
KCNQ2 block: inhibitors of rat KCNQ2 potassium channel; CHO-K1 KCNQ2, FluxOR thallium flux, 20 min; active compounds read low; B-score at 10 µM; actives 1.1% (n = 310,000); AID 2156;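 active = fluorescence ratio B-score at most minus 3 library SDs, with starting brightness B-score within 2 library SDs, cut at about -5.5 in these data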
Of the large screens only hits and unclear results are named; the others gave an inactive call. A selection: hits, their analogues and other compounds. The true share with any hit is near 1.6%.

Cc1ccc2c(c1)-c1c(cnn1CC(=O)N1CCCN(Cc3ccccc3F)C1)CO2	KCNQ2 block -8.18
O=C(CSc1nnnn1C1CCCC1)N1CCCc2ccccc21	none (no result: KCNQ2 pot)
c1ccc2c(c1)ccc1ncccc12	none
CC(C)OC(=O)/C(=C\c1ccccc1)NC(=O)c1ccccc1	KCNQ2 block -5.6
Cc1ccc(OCCC(=O)OC(C)C(=O)Nc2ccc(Cl)cn2)cc1 (stereo not drawn)	none
O=C(Nc1nccs1)c1ccc2ccccc2c1	none
CCC(=Nc1ccccc1OC)C1=C(O)CC(c2ccccc2)CC1=O (stereo not drawn)	KCNQ2 block -5.8
CCCCc1ccc(NC(=O)COCC)cc1	none
COc1cccc(NC(=O)COC(=O)CC(NC(N)=O)c2ccc(Cl)cc2)c1 (stereo not drawn)	none (no result: KCNQ2 pot)
Cc1ccc(S(=O)(=O)NCC(=O)NC2CC2)cc1	none (no result: KCNQ2 pot)
COc1cccc(C2c3c(oc4ccc(Cl)cc4c3=O)C(=O)N2c2cc(C)on2)c1OC (stereo not drawn)	KCNQ2 block -7.2
CN(C)c1ccc(C(=O)Nc2ccc(O)c3c(=O)cc(-c4ccccc4Cl)oc23)cc1	KCNQ2 block -5.8
O=C(CSc1nnc(Cc2cccs2)n1CCc1ccccc1)N1CCCc2ccccc21	KCNQ2 block -6.47
COC(=O)c1cc(=O)n(Cc2ccc3c(c2)OCO3)c(=Nc2ccc(F)cc2)s1	none (no result: KCNQ2 pot)
Clc1ccc(CN(CC2CCCO2)C(c2cccs2)c2nnnn2C2CCCC2)cc1 (stereo not drawn)	none (no result: KCNQ2 pot)
COC(=O)c1cn(C(=O)c2cc(Br)ccc2Cl)c2ccccc12	KCNQ2 block -6.1
CC(NCC(O)COCCC12CC3CC(CC(C3)C1)C2)c1ccccc1 (stereo not drawn)	KCNQ2 block -7.7
Cc1ccc(CSCCNS(=O)(=O)c2ccc([N+](=O)[O-])cc2)cc1	none (no result: KCNQ2 pot)
CCN(CC)CCn1c(NCc2nc3ccccc3n2Cc2ccccc2)nc2ccccc21	KCNQ2 block -6.2
Cc1ccc(S(=O)(=O)n2c(C)nc3ccccc32)cc1	KCNQ2 block -7.3
Cc1cc(Nc2ccccc2)c2c([N+](=O)[O-])ccc(C)c2n1	KCNQ2 block -7.3
COC(=O)c1cc(Br)cn1S(=O)(=O)c1ccccc1	none (no result: KCNQ2 pot)
O=C(O)C(Cc1c[nH]c2ccccc12)NS(=O)(=O)c1cccc2nsnc12 (stereo not drawn)	none
COc1ccc(-c2cc(C(=O)N3CCC3)c3ccccc3n2)cc1OC	none
O=C(CSc1ncccn1)Nc1cc(Cl)ccc1[N+](=O)[O-]	none
CCN(CCNC(=O)C1CCN(Cc2nc(-c3ccc(Cl)cc3)oc2C)CC1)c1ccccc1	KCNQ2 block -6.9
Cc1cc(C(=O)N2CCN(S(=O)(=O)c3ccccc3F)CC2)c(C)o1	none (no result: KCNQ2 pot)
CC1CCc2sc(-c3n[nH]c(=S)o3)cc2C1 (stereo not drawn)	none
O=C(NC1CCN(S(=O)(=O)c2ccccc2F)CC1)c1cccnc1	none
O=C(COc1cccc2cccnc12)N/N=C/c1cccn1-c1ccc(F)cc1	KCNQ2 block -7.19
CCn1c(SCC(=O)NC(=O)NCc2ccco2)nc2sc(C)c(C)c2c1=O	KCNQ2 pot 6
COC(=O)c1sccc1NC(=O)c1ccc(OC)cc1OC	none (no result: KCNQ2 pot)
COCC1CCCC1OS(N)(=O)=O (stereo not drawn)	none (no result: KCNQ2 pot)
O=C(O)c1ccccc1C(=O)c1ccc2c(c1)CCC2	none
O=C(NCc1ccc2c(c1)OCO2)C(=O)NCC1OCCN1S(=O)(=O)c1ccccc1 (stereo not drawn)	none
CCOC(=O)C1CCCN(S(=O)(=O)c2cnc(Cl)c(Br)c2)C1 (stereo not drawn)	none (no result: KCNQ2 pot)
Cc1c(C=Nc2ccc(S(=O)(=O)N(C)C)cc2)c(O)[nH]c(=O)c1C#N	none
CCCCCN(C(=O)CCC(=O)OCC(=O)N(CC)C1CCCCC1)c1c(N)n(CCCC)c(=O)[nH]c1=O	none
Cc1ccc(C(=O)Nc2ccc(S(=O)(=O)Nc3cnc4ccccc4n3)cc2)cc1	none (no result: KCNQ2 pot)
O=C(NC1CCCN(CCc2ccccc2)C1)C1CCCC1 (stereo not drawn)	KCNQ2 block -6.8
CCc1cccc(C)c1NC(=O)COC(=O)C1CCN(S(=O)(=O)c2ccccc2)CC1	none
N#Cc1cnn2ccn(C3OC(CO)C(O)C3O)c12 (stereo not drawn)	none (no result: KCNQ2 pot)
CCCCC(=O)Nc1ccc2c3c(cccc13)CC2	KCNQ2 pot 19
COC(=O)c1ccc(CNC(=O)COC(=O)C23CC4CC(CC(C4)C2)C3)cc1	none (no result: KCNQ2 pot)
N=C1/C(=C/c2cccs2)C(=O)N=C2SN=C(SCc3ccccc3)N12	none
Cc1cccc(N(CC(=O)Nc2ccccc2-c2ccccc2)S(=O)(=O)c2ccccc2)c1C	none (no result: KCNQ2 pot)
COCCNC(=O)c1cc(OC)c(OC)cc1[N+](=O)[O-]	none (no result: KCNQ2 pot)
Cc1nc(N)sc1-c1csc(Nc2ccccn2)n1	KCNQ2 pot 6.8
COc1cccc(OC)c1/C=C/C(=O)NC1CCCCC1	none (no result: KCNQ2 pot)
COc1ccc(CNCc2cccc(Cl)c2)cc1	none
CC1(C)CC(=O)C/C(=N/NC(=O)COc2ccc3ccccc3c2Br)C1	none (no result: KCNQ2 pot)
O=C(Cc1c(F)cccc1Cl)N(Cc1ccccc1)c1ccccn1	none
O=C(Nc1nc2n(n1)C(c1ccccc1)CC(c1ccc(Cl)cc1)N2)c1ccco1 (stereo not drawn)	KCNQ2 block -7.2
Cc1ccccc1OCCNCC(C)O (stereo not drawn)	none (no result: KCNQ2 pot)
Cc1ccc(SC(=O)c2c([N+](=O)[O-])c(C)nn2C)cc1	KCNQ2 block -5.9
Cc1cc(Br)ccc1OCC(=O)N(Cc1nc(-c2ccccc2)no1)C(C)C	KCNQ2 block -5.95
CC1CCN(c2oc(Cc3cccc4ccccc34)nc2C#N)CC1	KCNQ2 block -5.93
COc1cccc(/C=N/n2c(SC)nnc2-c2ccccc2)c1OC	none (no result: KCNQ2 pot)
Cc1ccc(S(=O)(=O)NCc2csc(-c3cccs3)n2)cc1	none (no result: KCNQ2 pot)
CCCCn1c(N)c(N(CC(C)C)C(=O)C2CCN(S(=O)(=O)c3ccc(C)cc3)CC2)c(=O)[nH]c1=O	none
CCNC1=C(Cl)C(=O)c2ccccc2C1=O	none
Cc1cc(=O)[nH]n(CCO)c1=O	none
COc1ccc(C(=O)N2c3ccccc3C=CC2C#N)cc1 (stereo not drawn)	none
COCCNC(=O)CCN1N=C(c2ccccc2)CCC1=O	none
O=C1c2ccccc2C(=O)N1CC1c2ccccc2CCN1C(=O)C1CCCCC1 (stereo not drawn)	KCNQ2 block -6.9
COc1ccc(-c2cc(C(=O)NCC(c3ccco3)N(C)C)c3ccccc3n2)cc1OC (stereo not drawn)	none (no result: KCNQ2 pot)
CCN(Cc1ccccc1)C(c1ccccn1)c1nnnn1C1CCCCC1 (stereo not drawn)	none (no result: KCNQ2 pot)
COc1ccc(NC(=O)CCC(=O)N(Cc2ccc(OC)c(OC)c2)c2nccs2)c(OC)c1	none (no result: KCNQ2 pot)
COc1ccc(CC(=O)NC(C)c2ccc(S(N)(=O)=O)cc2)cc1S(=O)(=O)N1CCOCC1 (stereo not drawn)	none (no result: KCNQ2 pot)
CCOC(=O)c1ccccc1NC(=O)CSc1nnc(COc2ccccc2)n1CC	KCNQ2 block -6.4
O=C(NC12CC3CC(CC(C3)C1)C2)c1ccccc1	none (no result: KCNQ2 pot)

Compound activity deposited in PubChem BioAssay by Johns Hopkins Ion Channel Center.
